Source: the supplement of paper PMC6555819

How the values were obtained:
Test in all cases: PBM binding z-score (relative to random genomic background probes); higher = stronger binding; sequences stand for … in GC…GCGATTGACAGCGTAGAATGAAGG
[1] = tested on: RARb homodimer (NR concentration 270 nM)
Procedure, shortened: (§1)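 Scanned fluorescence from custom Agilent 4×180K protein-binding microarrays was regression-normalized. Binding z-scores use random background probes as reference. Ligand-free nuclear receptor dimers were incubated on the arrays for 1 h and detected with antibodies against each partner (one per run).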

[2] = tested on: RARg:RXRa (NR concentration 270 nM, RXRa partner concentration 90 nM)
Procedure, shortened: as §1

[3] = tested on: RARg homodimer (NR concentration 270 nM)
Procedure, shortened: as §1

[4] = tested on: RXRa DBDmut IVT, anti-RXR (DBD mutation: RXRa K156A/R161A, NR concentration 90 nM)
Procedure, shortened: as §1

[5] = tested on: RXRa homodimer (NR concentration 180 nM)
Procedure, shortened: as §1

[6] = tested on: THRa homodimer (NR concentration 90 nM)
Procedure, shortened: as §1

[7] = tested on: VDR homodimer (NR concentration 270 nM)
Procedure, shortened: as §1

[8] = tested on: VDR:RXRa (NR concentration 270 nM, RXRa partner concentration 90 nM)
Procedure, shortened: as §1

| Sequence | PBM binding z-score [1] | PBM binding z-score [2] | PBM binding z-score [3] | PBM binding z-score [4] | PBM binding z-score [5] | PBM binding z-score [6] | PBM binding z-score [7] | PBM binding z-score [8] |
| --- | --- | --- | --- | --- | --- | --- | --- | --- |
| TAGCCGAGGTCAGATCGGGCCAGTATACGCTATA | 3.62 | 5.06 | 5.59 | 2.66 | 4.74 | 1.32 | 2.08 | – |
| TTACCAAGGTGAGCTGAGGTCATTGATCCAACTC | 3.91 | 3.65 | 3.31 | 0.946 | 4.03 | 4.43 | 4.32 | – |
| CAAACTAGGTCACTGAGGTCAAAGTCCGTGCGTA | 5.53 | 6.59 | 7.09 | 3.56 | 6.35 | 5.12 | 7.63 | – |
| ATATGCAGGTTAGCTGGGGTCATTCAGACTAGGC | 3.72 | 4.14 | 3.11 | 1.89 | 5.56 | 2.98 | 4.17 | – |
| CAAACTAGGTCACGTAAGGTCAAAGTCGAATGAC | 5.56 | 7.3 | 7.46 | 2.68 | 6.84 | 5.19 | 4.03 | – |
| ACTAGTTGGTCAACTGAGGTCACACACAATTCGG | 4.82 | 4.49 | 4.46 | 1.89 | 4.58 | 4.84 | 3.22 | 5.33 |
| AATACAGGGTCATCCTAGGCCAGAGTACGCACAG | 3.81 | 5.57 | 4.83 | 3.9 | 6.16 | 1.97 | 3.52 | – |
| TCTGCTAGGTCAACGAAGGTCAGCTAATCTGCTA | 5.28 | 5.51 | 6.42 | 1.14 | 4.18 | 1.69 | 1.38 | – |
| TATACATGGTCAAAGGCCAGAGTACGAATGTCGA | 1.31 | 1.59 | 1.67 | -0.652 | 1.39 | -0.46 | 0.302 | – |
| CTCGAAAGGTCGTGCTCAGGTCAGTATACCAAAC | 4.16 | 7.03 | 4.92 | 2.37 | 5.35 | 2.7 | 2.45 | – |
| CCTTACGGGTCACTCGAGGTTATAGCATCGGAGT | 3.27 | 4.49 | 3.78 | 1.69 | 4.75 | 0.632 | 2.08 | – |
| GCGACTGGGGCAAAGCAGGTCACCATAAGGTTGG | 3.27 | 2.56 | 2.37 | -0.174 | 2.09 | 1.37 | 0.256 | – |
| GCATATAGGTTATACAAGGTGAAAGTCCGATTGT | 1.57 | 1.7 | 1.41 | 0.657 | 1.79 | 1.27 | 0.435 | – |
| CGTCCAAGGTCAGCGAGGTCAGTGAATGCCGAGT | 5.62 | 6.74 | 7.69 | 3.3 | 6.29 | 4.19 | 6.64 | – |
| GCATATAGGTAATACAAGATGAAAGTCCGATTGT | -0.399 | 0.381 | 0.572 | 0.287 | 0.469 | -0.636 | -0.117 | – |
| GGAACGTGGGCATTCGAGTTGATAGCATGGCGAT | -0.657 | -0.318 | -0.321 | -0.166 | -0.389 | -1.07 | 0.0395 | – |
| TTACCGAGGTGAGCTGAGGTCGTTGATCCAACTC | 1.58 | 1.48 | 1.04 | 0.0413 | 1.7 | 1.88 | 1.73 | – |
| CGAACTAGATCAGAACAGGACAGTGAAGGATGAT | 0.0748 | -0.355 | 0.431 | 0.063 | 0.00592 | -0.243 | -0.111 | – |
| TAGCCTAGGTCAGATCGGGTCAGTATACGCTATA | 3.56 | 3.77 | 4.62 | -0.194 | 2.58 | 1.29 | 0.51 | – |
| CGCGAAAGGTCGGTTGAGGTGAGTATACGGATAA | 2.23 | 2.88 | 2.61 | 0.708 | 2.44 | 1.65 | 0.652 | – |

| Sequence | PBM binding z-score [1] | PBM binding z-score [2] | PBM binding z-score [3] | PBM binding z-score [4] | PBM binding z-score [5] | PBM binding z-score [6] | PBM binding z-score [7] | PBM binding z-score [8] |
| --- | --- | --- | --- | --- | --- | --- | --- | --- |
| ACTCGGAGGACAAAGATCAGAGCTACGCCAGTGA | -0.272 | 0.568 | 0.931 | 0.426 | 0.18 | -0.696 | -0.571 | – |
| CAAACTAGGTCATGAGGTCAAAGTCCGCTTCCCG | 5.22 | 7.26 | 6.81 | 3.45 | 7.98 | 4.88 | 5.84 | – |
| CGTCCAAGGTCAAAGGTCAGTGGAGAGATGACGG | 5.56 | 8.71 | 8.02 | 4.1 | 10.1 | 2.93 | 4.05 | – |
| CTCGAAAGGTCGTTTGAGGTGAGTATACGGATAA | 3.19 | 4.34 | 3.76 | 2.94 | 4.56 | 1.76 | 2.79 | – |
| GGAACGAGGGCATTCGAGGTGATAGCATGGCGAT | 1.3 | 1.4 | 1.47 | 2.66 | 1.07 | 0.517 | 1.77 | – |
| AATACAGGGTCATCGGAGGCCAGAGTACGCACAG | 4.26 | 5.91 | 5.05 | 3.51 | 6.76 | 1.96 | 3.88 | 5.88 |
| TAGCCTAGGCCATTCAGGGGCCAGTATAGAAAGC | 0.802 | 0.999 | 0.71 | -0.81 | -0.0459 | -0.688 | -0.441 | – |
| ATATGTAGGTTAGCTGGGGTCATTCATACTAGGC | 3.88 | 4.01 | 3.08 | 2.52 | 5.44 | 3.63 | 4.81 | 6.21 |
| GATACAGGGGCAGCTAGAGGCCAGAGTATGGAAA | 1.18 | 2.18 | 1.15 | -0.0216 | 0.387 | -0.373 | -0.000725 | -0.219 |
| CAAACTAGGTCACGCAAGGTCAAAGTCGAATGAC | 5.54 | 6.98 | 7.6 | 3.02 | 6.98 | 4.21 | 4.65 | 6.9 |
| TAGCCTAGCTCAGATCGGGCCAGTATACGCTATA | -1.12 | -0.862 | -0.645 | -1.11 | -0.698 | -0.99 | -0.652 | – |
| CCTAGTTGGTCAACGTCACACACGCTATAGGTAC | 1.13 | 0.774 | 1.18 | 0.857 | 0.526 | 0.632 | 0.435 | – |
| GCTAGTTGGTCAGTAAAAGGTAACACACCGGTCG | 1.31 | 0.845 | 0.741 | 0.148 | 0.462 | 0.175 | 0.0919 | – |
| CGTCAAAGTTCAATTAAGGTAACGTAAAGCACGC | 3.89 | 5.26 | 5.98 | 4.4 | 3.67 | 2.51 | 3.71 | – |
| CGTCCAAGGTCATAGGAGGTCAGAGAAGACAGAT | 5.31 | 6.78 | 7.13 | 4.15 | 6.71 | 3.44 | 4.23 | 6.67 |
| CCTAGCAGGTCAATCTGGGTCACTCAAGGCTTGA | 4.09 | 4.92 | 5.25 | 2.2 | 4.25 | 1.44 | 1.66 | – |
| CTCGAAAGGTCGATTGAGGTGAGTATACGGATAA | 2.68 | 3.71 | 3.34 | 1.66 | 3.46 | 0.93 | 0.553 | – |
| CAAACCAGGTCACCGGAAGGTCAAAGTCCGCATG | 5.65 | 8.7 | 7.24 | 3.06 | 7.56 | 4.28 | 3.95 | – |
| CCTAGCAGGCCAATCTGGATCACTCAAGGCTTGA | -0.439 | -0.153 | -0.148 | 0.159 | -0.35 | -0.7 | -0.867 | – |
